Compound activity (PubChem BioAssay)
A selection: hits, their analogues and other compounds. The true share with any hit is near 2.2%.
CHO-K1 Ca antag: nonselective inhibitor or artifact in parental CHO-K1 cells; ATP-induced calcium, Fluo-8 fluorescence; inhibition, % at 3 µM; actives 0.6% (n = 360,000);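 active means inhibition above a per-plate cutoff, the plate's mean sample inhibition plus 3 SD, cut at about 24% in these data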;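 further: 0% = DMSO plus EC80 ATP and 100% = DMSO alone without ATP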
M1 ag parental: nonselective activator or artifact in parental CHO-K1 cells; actives 0.48% (n = 360,000); Fluo-8 calcium fluorescence; scaled to maximal ATP response, vehicle zero; activation, % at 3 µM; AID 602248; in the data active means activation above about 15%;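 further: untransfected CHO-K1 host cells lacking M1 receptor as counterscreen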
ANO1 block: mouse TMEM16A channel inhibition, primary screen; Q8BHY3; AID 588511; normalized B-score (activity score, 25-100; higher = stronger inhibition) at 10 µM; actives 1.2% (n = 310,000); HEK293 TMEM16A/YFP iodide influx fluorescence, ionomycin;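 active means ratio plate-corrected score three or more library SD toward inhibition, starting fluorescence score within five deviations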;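 further: score derived from kinetic fluorescence span divided by baseline fluorescence per well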
Target sequence (Q8BHY3 whole entry, looked up): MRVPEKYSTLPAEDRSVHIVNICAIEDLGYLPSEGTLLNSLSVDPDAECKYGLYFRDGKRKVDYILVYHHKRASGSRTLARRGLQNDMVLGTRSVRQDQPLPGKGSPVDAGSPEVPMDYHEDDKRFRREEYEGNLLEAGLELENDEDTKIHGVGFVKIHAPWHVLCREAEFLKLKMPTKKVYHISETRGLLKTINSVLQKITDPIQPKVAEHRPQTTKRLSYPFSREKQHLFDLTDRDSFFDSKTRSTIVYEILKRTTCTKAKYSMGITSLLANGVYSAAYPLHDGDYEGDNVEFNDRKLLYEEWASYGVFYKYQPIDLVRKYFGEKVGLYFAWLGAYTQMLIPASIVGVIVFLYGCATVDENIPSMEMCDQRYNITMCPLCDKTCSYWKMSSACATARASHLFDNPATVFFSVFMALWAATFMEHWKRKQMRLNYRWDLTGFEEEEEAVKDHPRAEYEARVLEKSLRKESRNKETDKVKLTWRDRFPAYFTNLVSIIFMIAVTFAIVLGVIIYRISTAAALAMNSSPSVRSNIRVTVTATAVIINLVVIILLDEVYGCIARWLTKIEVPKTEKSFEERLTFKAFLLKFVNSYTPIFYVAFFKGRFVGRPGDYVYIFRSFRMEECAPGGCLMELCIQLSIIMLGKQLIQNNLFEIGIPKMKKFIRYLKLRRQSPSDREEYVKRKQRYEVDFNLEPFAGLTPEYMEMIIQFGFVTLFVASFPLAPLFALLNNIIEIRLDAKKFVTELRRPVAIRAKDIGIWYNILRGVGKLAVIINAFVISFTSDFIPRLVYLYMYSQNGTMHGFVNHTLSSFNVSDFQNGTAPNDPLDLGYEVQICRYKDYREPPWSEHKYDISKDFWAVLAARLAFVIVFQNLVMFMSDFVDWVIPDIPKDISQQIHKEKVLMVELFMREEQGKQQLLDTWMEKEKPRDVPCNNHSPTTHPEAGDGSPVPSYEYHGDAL
NTR1 agonist: agonists of human neurotensin receptor NTR1 | actives 0.17% (n = 330,000) | activation, % at 20 µM | P30989 | NTR1-U2OS beta-arrestin-GFP spot imaging, agonist mode;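 active means activation at or above 40% of the spot to cytoplasm intensity ratio, with at least 20 cells analyzed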;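 further: 0% = DMSO without peptide and 100% = 100 nM NTR1 peptide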
ANO1 activ: activators or potentiators of mouse TMEM16A chloride channel; B-score at 10 µM; HEK293 TMEM16A/YFP-H148Q/I152L, iodide quench fluorescence; active compounds read low; actives 0.3% (n = 340,000); AID 623877;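 active means fluorescence-ratio B-score plate-corrected deviation score at least 3 library SD below zero, with starting fluorescence score within 5 deviations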;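 further: channel opened by trigger with iodide after compound preincubation; score built on the fluorescence ratio of max minus min over baseline; more negative score means more quench and so TMEM16A activation or potentiation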
CHO-K1 Ca PAM: M1 PAM counterscreen hit in parental CHO-K1 cells; ATP EC20, Fluo-8 calcium fluorescence; 0% at ATP EC20, 100% at ATP max; activation, % at 3 µM; actives 0.02% (n = 360,000);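 active means activation above the run cutoff, the mean activation of all test compounds plus 3 SD, cut at about 40% in these data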;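 further: peak over basal fluorescence ratio in a 140 s read after ATP addition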
The depositor's hits bear a star; i = inactive; / = no result shown.

SMILES	CHO-K1 Ca antag	M1 ag parental	ANO1 block	NTR1 agonist	ANO1 activ	CHO-K1 Ca PAM
COc1ccc(C(C#N)=Cc2ccccc2OC)cc1	-9	0	/	/	/	8
CC1(C)CC=CC(COC(=O)c2ccccc2C(=O)O)C1 (stereo unspecified)	-1	0	/	/	i	-18
OC(CN1CCOCC1)Cn1cnc2ccccc21 (stereo unspecified)	-9	1	i	0	/	8
O=C(C(=Cc1ccc(F)cc1)C(=O)c1ccccc1)c1ccccc1	8	0	/	/	/	0
O=S(=O)(Nc1ccc2c(c1)OCCO2)c1ccc2oc3ccccc3c2c1	-14	6	25*	3	i	6
COc1cc(CN2C[C@@H](CO)O[C@@H](n3cnc4c(NCCCO)ncnc43)C2)cc(OC)c1OC	-10	0	/	/	/	15
Nc1ccccc1C(=O)NNC1=C(C(=O)C(F)(F)F)CCC1	-8	1	i	0	i	22
Cc1ccc(C)c(Cn2c3ccccc3c3cnn(CC(=O)NCc4ccccn4)c(=O)c32)c1	-6	1	i	1	-7.2*	9
COc1cc(/C=C2/C(=O)c3cccc([N+](=O)[O-])c3C2=O)c(Br)cc1O	4	0	25*	/	i	-9
Cc1c(NC(=O)c2ccc(S(=O)(=O)N3CCOCC3)cc2)c(=O)n(-c2ccccc2)n1C	-16	1	i	-2	i	-4
O=[N+]([O-])c1ccc(N/N=C/C=C/c2ccco2)cc1	19	21*	i	4	i	-4
Cc1ccc(S(=O)(=O)C(C#N)c2nc3ccccc3nc2N2CCCC2)cc1 (stereo unspecified)	-4	14	i	-2	i	18
N#C/C(=N\Nc1cccc([N+](=O)[O-])c1)C(=O)c1ccc(Br)cc1	17	13	25*	5	i	2
CN(C)c1cccc(NC(=O)C2Cc3c(-c4ccc(Cl)cc4)ccnc3O2)c1 (stereo unspecified)	-13	0	/	/	/	18
CCc1ccc2c(c1)NC(=O)C2(C)Cc1ccccc1C#N (stereo unspecified)	-14	1	/	/	/	19
Cc1cccc(C)c1-n1nnnc1-c1nc2cc3ccccc3cc2[nH]c1=O	3	4	/	/	/	2
CCOC(=O)c1cnc(-n2nc(C)cc2C)nc1NC	-7	0	i	2	i	2
CCN(CC)C(=O)N1CCC(NC(=O)Cc2ccccc2)CC1	26*	0	i	0	i	-6
O=C(NN=Cc1ccc2c(c1)CCN2)c1cccs1	-4	-1	/	/	/	3
O=C(NP(=O)(N1CCCC1)N1CCCC1)C1=C(N2CCOCC2)/C(=C/c2cccc([N+](=O)[O-])c2)CC1	7	17*	i	-1	i	8
CCC(NC(=O)Nc1nnc(C(F)(F)F)s1)(C(F)(F)F)C(F)(F)F	13	11	100*	7	i	9
CCc1nc2ccc(C(=O)NCCOc3ccc(OC)cc3)cn2c1N(CC)CCN(C)C	-15	1	/	/	/	19
COc1ccc2nc3c(cc2c1)c(NC(=O)C1CCCO1)nn3CC(C)C (stereo unspecified)	26*	1	i	2	i	-7
NC(=O)c1ccsc1NC(=O)COC(=O)Cc1ccccc1Cl	11	19*	/	2	i	-3
CN(Cc1ccc(F)cc1)C(=O)c1cccc(S(=O)(=O)N2CCN(Cc3ccccc3)CC2)c1	4	6	i	0	i	-16
COCCNC(=O)C1CCCN(Cc2ccc(C#N)cc2)CC1 (stereo unspecified)	-8	0	/	/	/	7
CCCc1nnc(NC(=O)Cn2c(=O)oc3ccccc32)s1	-10	3	i	-1	i	20
Cc1ccc(S(=O)(=O)/N=C2\C=C(Nc3cccc(C(=O)O)c3)C(=O)c3ccccc32)cc1	-19	1	25*	-1	i	24
